Read-out in assay [1]: urokinase plasminogen activator (uPA), PLAU (gene 5328)
The experiment in a line: BSK_KF3CT_uPA: BioMAP Diversity Plus: KF3CT Assay for urokinase plasminogen activator (uPA) Biomarker Activity (AID 2283075). Particulars: primary human keratinocytes with fibroblasts; actives raise or lower the signal. The essentials: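 ELISA read-out of uPA 24 h after dosing human skin keratinocytes co-cultured with foreskin fibroblasts. Signal change fitted both ways relative to DMSO; sulforhodamine B on parallel cultures marks overt cytotoxicity.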

Read-out in assay [2]: CD40, CD40 (gene 958)
Briefly: BSK_LPS_CD40: BioMAP Diversity Plus: LPS Assay for CD40 Biomarker Activity (AID 2283076). As to conditions: primary human HUVEC with PBMC; actives raise or lower the signal. In a few lines: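 Primary human umbilical vein endothelial cells co-cultured with peripheral blood mononuclear cells, LPS-stimulated, were dosed with chemical and read 24 h later. CD40 levels were measured by ELISA and fitted bidirectionally against DMSO as negative control and baseline.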

Read-out in assay [3]: E-selectin (Homo sapiens) (UniProt P16581)
The experiment in a line: BSK_LPS_Eselectin: BioMAP Diversity Plus: LPS Assay for Eselectin Biomarker Activity (AID 2283077). As to conditions: primary human HUVEC with PBMC; actives raise or lower the signal. In a few lines:
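Human umbilical vein endothelial cells co-cultured with peripheral blood mononuclear cells under LPS stimulation; E-selectin measured by ELISA 24 h after chemical dosing. Activity fitted bidirectionally against DMSO as negative control and baseline.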

Read-out in assay [4]: Interleukin-8 (IL8), CXCL8 (gene 3576)
Briefly: BSK_LPS_IL8: BioMAP Diversity Plus: LPS Assay for Interleukin-8 (IL8) Biomarker Activity (AID 2283078). As to conditions: primary human HUVEC with PBMC; actives raise or lower the signal. The essentials:
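Human umbilical vein endothelial cells co-cultured with PBMC were stimulated with LPS; IL-8 levels were measured by ELISA 24 h after chemical dosing. Activity was fitted bidirectionally against DMSO as negative control and baseline.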

Assay [5] in a line: BSK_LPS_SRB: Viability Assessment in the BioMAP Diversity Plus: LPS Assay (AID 2283079).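 Note: total protein by sulforhodamine B absorbance as a cytotoxicity measure; measured one day after compound addition.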 As to conditions: primary human HUVEC with PBMC. In a few lines:
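Human umbilical vein endothelial cells co-cultured with PBMC (LPS system) were dosed for 24 h. Total protein was stained with 0.1% sulforhodamine B after 10% TCA fixation, read at 560 nm, and fitted bidirectionally against DMSO baseline.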

Read-out in assay [6]: Interleukin-1 alpha (IL1a), IL1A (gene 3552)
Briefly: BSK_LPS_IL1a: BioMAP Diversity Plus: LPS Assay for Interleukin-1 alpha (IL1a) Biomarker Activity (AID 2283080). Particulars: primary human HUVEC with PBMC; actives raise or lower the signal. In a few lines: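 Human umbilical vein endothelial cells co-cultured with peripheral blood mononuclear cells were LPS-stimulated and exposed to test chemicals for 24 h. IL-1 alpha was quantified by ELISA, with bidirectional curve fitting against DMSO as the negative control and baseline.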

Read-out in assay [7]: Monocyte Chemoattractant Protein-1 (MCP1), CCL2 (gene 6347)
Briefly: BSK_LPS_MCP1: BioMAP Diversity Plus: LPS Assay for Monocyte Chemoattractant Protein-1 (MCP1) Biomarker Activity (AID 2283081). As to conditions: primary human HUVEC with PBMC; actives raise or lower the signal. In a few lines:
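HUVEC plus PBMC co-culture (human primary cells, LPS system) exposed to test chemical for 24 h; MCP-1 measured by ELISA. Bidirectional curve fitting against DMSO baseline; parallel SRB total-protein staining flags overt cytotoxicity.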

Assay [8] can be described thus: BSK_LPS_PGE2: BioMAP Diversity Plus: LPS Assay for Prostaglandin E2 (PGE2) Biomarker Activity (AID 2283082).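 For AC50: secreted prostaglandin E2 measured by ELISA in LPS-stimulated co-culture.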 Particulars: primary human HUVEC with PBMC; actives raise or lower the signal. The essentials:
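Primary human endothelial cells and blood mononuclear cells, co-cultured with LPS, receive test chemical; PGE2 ELISA follows at 24 h, with SRB-stained parallel cultures flagging cytotoxicity.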

Read-out in assay [9]: Macrophage colony-stimulating factor (MCSF), CSF1 (gene 1435)
The experiment in a line: BSK_LPS_MCSF: BioMAP Diversity Plus: LPS Assay for Macrophage colony-stimulating factor (MCSF) Biomarker Activity (AID 2283083). As to conditions: primary human HUVEC with PBMC; actives raise or lower the signal. In a few lines:
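Human umbilical vein endothelial cells co-cultured with peripheral blood mononuclear cells were exposed to compound for 24 h. M-CSF levels were measured by ELISA, and bidirectional curve fitting used DMSO as the negative control and baseline.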

Read-out in assay [10]: Tissue Factor, F3 (gene 2152)
The experiment in a line: BSK_LPS_TissueFactor: BioMAP Diversity Plus: LPS Assay for Tissue Factor Biomarker Activity (AID 2283084). As to conditions: primary human HUVEC with PBMC; actives raise or lower the signal. In a few lines: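 Human umbilical vein endothelial cells co-cultured with peripheral blood mononuclear cells were dosed and stimulated with LPS. Cell-surface CD142 was quantified by ELISA at 24 h. Activity was fitted bidirectionally against DMSO baseline.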

Read-out in assay [11]: Tumor necrosis factor (Homo sapiens) (UniProt P01375)
Briefly: BSK_LPS_TNFa: BioMAP Diversity Plus: LPS Assay for Tumour Necrosis Factor alpha (TNFa) Biomarker Activity (AID 2283085). Particulars: primary human HUVEC with PBMC; actives raise or lower the signal. The essentials:
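ELISA-based TNFa endpoint in a human endothelial–PBMC co-culture sampled 24 h post-exposure. Curves were fitted in both directions using DMSO as baseline of activity.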

Read-out in assay [12]: Vascular cell adhesion molecule 1 (VCAM1), VCAM1 (gene 7412)
Briefly: BSK_LPS_VCAM1: BioMAP Diversity Plus: LPS Assay for Vascular cell adhesion molecule 1 (VCAM1) Biomarker Activity (AID 2283086). As to conditions: primary human HUVEC with PBMC; actives raise or lower the signal. In a few lines: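 Measured by ELISA: VCAM-1 in LPS-activated HUVEC/PBMC co-cultures 24 h after treatment. Values reflect bidirectional fitting with DMSO as baseline.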

Read-out in another assay: CD38, CD38 (gene 952)
The experiment in a line: BSK_SAg_CD38: BioMAP Diversity Plus: SAg Assay for CD38 Biomarker Activity (AID 2283087). Particulars: primary human HUVEC with PBMC; actives raise or lower the signal. In a few lines: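 Measures CD38 on a human endothelial/PBMC co-culture driven by SEB and TSST-1, 24 h after compound exposure, using ELISA with fluorescence detection; DMSO defines baseline for bidirectional curve fitting.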

Read-out in assay [13]: CD40, CD40 (gene 958)
The experiment in a line: BSK_SAg_CD40: BioMAP Diversity Plus: SAg Assay for CD40 Biomarker Activity (AID 2283088). Particulars: primary human HUVEC with PBMC; actives raise or lower the signal. In a few lines:
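Human umbilical vein endothelial cells co-cultured with PBMC; CD40 levels measured by ELISA with fluorescence read-out 24 h after chemical dosing. Gain or loss of signal fitted bidirectionally against DMSO baseline.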

Read-out in assay [14]: Monocyte Chemoattractant Protein-1 (MCP1), CCL2 (gene 6347)
Briefly: BSK_SAg_MCP1: BioMAP Diversity Plus: SAg Assay for Monocyte Chemoattractant Protein-1 (MCP1) Biomarker Activity (AID 2283090). As to conditions: primary human HUVEC with PBMC; actives raise or lower the signal. In a few lines: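 Values derive from bidirectional fitting of ELISA-measured MCP1 against DMSO controls. Readings were taken 24 h after dosing human vascular endothelial cells co-cultured with peripheral blood mononuclear cells under superantigen stimulation.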

Read-out in assay [15]: E-selectin (Homo sapiens) (UniProt P16581)
Briefly: BSK_SAg_Eselectin: BioMAP Diversity Plus: SAg Assay for Eselectin Biomarker Activity (AID 2283091). Particulars: primary human HUVEC with PBMC; actives raise or lower the signal. In a few lines:
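HUVEC co-cultured with PBMC, compound dosed then read at 24 h; E-selectin measured by ELISA. Activity fitted bidirectionally against DMSO as negative control and baseline.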

Read-out in assay [16]: Monokine induced gamma interferon (MIG), CXCL9 (gene 4283)
The experiment in a line: BSK_SAg_MIG: BioMAP Diversity Plus: SAg Assay for Monokine induced gamma interferon (MIG) Biomarker Activity (AID 2283092). Particulars: primary human HUVEC with PBMC; actives raise or lower the signal. In a few lines: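 HUVEC plus human PBMC co-culture, chemicals dosed and MIG (CXCL9) quantified by ELISA at 24 h. Bidirectional curve fitting against DMSO as negative control and baseline, so both gain and loss of signal count as activity.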

Assay [17] can be described thus: BSK_SAg_PBMCCytotoxicity: PBMC Cytotoxicity Assessment in the BioMAP Diversity Plus: SAg Assay (AID 2283093).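 Note: PBMC viability measured as Alamar Blue reduction fluorescence at 546/580 nm; fitted both ways against DMSO so a hit may be loss or gain of signal.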 As to conditions: primary human HUVEC with PBMC. The essentials:
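Alamar Blue reduction (6 h, ex/em 546/580 nm) read after 90 h culture of PBMC pre-dosed 1 h then stimulated with SEB plus TSST-1, 20 ng/mL each. Gain or loss of signal fitted relative to DMSO.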

Read-out in assay [18]: Interleukin-8 (IL8), CXCL8 (gene 3576)
The experiment in a line: BSK_SAg_IL8: BioMAP Diversity Plus: SAg Assay for Interleukin-8 (IL8) Biomarker Activity (AID 2283094). As to conditions: primary human HUVEC with PBMC; actives raise or lower the signal. The essentials:
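Primary human endothelial cells with PBMC, exposed 24 h; IL-8 determined by ELISA, analysed bidirectionally relative to DMSO.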

Assay [19] in a line: BSK_SAg_Proliferation: Cell Proliferation Assessment in the BioMAP Diversity Plus: SAg Assay (AID 2283095).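 Note: relative cell number as total protein by SRB absorbance in sub-confluent culture.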 As to conditions: primary human HUVEC with PBMC. The essentials:
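A human primary co-culture of umbilical vein endothelium and blood mononuclear cells receives compound; relative cell number is quantified at 96 h by SRB staining and 560 nm absorbance, with DMSO-referenced bidirectional curve fitting.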

A structure can be active in one record and inactive in another. Calls of active or inactive are those of the source. Rule for the calls: active = hit-call score of the fitted dose curve at least 0.9, where 1 is the maximum; inactive = score below 0.9.

The source of these data is PubChem BioAssay (EPA / NIEHS).

As usually defined, the AC50 is the concentration giving half of the maximal activity seen.

Chain of E-selectin (Homo sapiens) (P16581 whole entry, looked up): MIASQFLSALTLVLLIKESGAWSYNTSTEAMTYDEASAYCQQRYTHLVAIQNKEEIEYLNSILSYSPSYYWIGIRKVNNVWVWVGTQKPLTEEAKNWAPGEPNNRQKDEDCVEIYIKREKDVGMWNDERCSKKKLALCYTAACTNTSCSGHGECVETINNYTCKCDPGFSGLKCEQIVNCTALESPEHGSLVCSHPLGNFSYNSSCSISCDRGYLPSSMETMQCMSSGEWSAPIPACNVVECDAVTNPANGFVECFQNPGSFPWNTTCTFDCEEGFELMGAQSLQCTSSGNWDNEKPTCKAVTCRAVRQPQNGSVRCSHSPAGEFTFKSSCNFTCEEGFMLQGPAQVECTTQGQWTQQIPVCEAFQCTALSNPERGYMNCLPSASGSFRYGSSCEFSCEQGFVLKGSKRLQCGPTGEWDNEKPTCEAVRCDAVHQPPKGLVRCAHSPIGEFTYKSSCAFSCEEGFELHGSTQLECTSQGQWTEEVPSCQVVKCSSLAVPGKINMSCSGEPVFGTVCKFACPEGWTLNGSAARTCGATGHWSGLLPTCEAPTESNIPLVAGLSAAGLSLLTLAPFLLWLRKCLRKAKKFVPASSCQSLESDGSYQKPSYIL
Chain of Tumor necrosis factor (Homo sapiens) (P01375 whole entry, looked up): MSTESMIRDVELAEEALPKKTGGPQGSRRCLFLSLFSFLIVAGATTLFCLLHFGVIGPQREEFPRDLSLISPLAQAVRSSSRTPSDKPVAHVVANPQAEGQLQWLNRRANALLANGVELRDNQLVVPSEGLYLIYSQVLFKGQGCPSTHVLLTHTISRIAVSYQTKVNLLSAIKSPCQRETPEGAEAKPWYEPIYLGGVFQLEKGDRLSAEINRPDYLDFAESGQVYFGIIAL

On to `CCO[Si](CCCN=C=O)(OCC)OCC`, for which the outcome in assay [1] was “inactive”; with CD40, CD40 (gene 958) [2] it was “inactive”; in assay [3], “inactive”; in [4], “inactive”; in assay [5], “inactive”; in assay [6] it was “inactive”. Besides, the outcome in assay [7], in [8], in assay [9], in [10], in assay [11] and in [12] was inactive. Moreover, the outcome was “inactive” with CD38, CD38 (gene 952); “inactive” in the assay with CD40, CD40 (gene 958) [13]; “inactive” in [14]; “inactive” in assay [15]; “inactive” in [16]; “inactive” in assay [17]. Moreover, the result in assay [18] and in assay [19] was inactive.

In the case of `CC(C)(c1cc(Br)c(OCCO)c(Br)c1)c1cc(Br)c(OCCO)c(Br)c1`, the half-maximal activity concentration (AC50) is 16.2 µM (active) in [1]; 11.9 µM (active) with CD40, CD40 (gene 958) [2]; 16.2 µM (active) in [5]; 0.121 µM (active) in assay [8]; 16.2 µM (active) in [12]; 5.1 µM (active) with CD38, CD38 (gene 952). Also, the concentration at half-maximal activity (AC50) with CD40, CD40 (gene 958) [13] is 13.3 µM (active); in [15], 1.44 µM (active); in assay [19] it was 0.479 µM (active). The outcome in [3], in assay [4], in [6], in assay [7], in assay [9] and in [10] was inactive. Also, the outcome in assay [11], in [14], in [16], in assay [17] and in assay [18] was inactive.

Consider `CCCCNc1ccc(NCCCC)c2c1C(=O)c1ccccc1C2=O`, for which the outcome was “inactive” in assay [1]; “inactive” with CD40, CD40 (gene 958) [2]; “inactive” in assay [3]; “inactive” in assay [4]; “inactive” in [5]; “inactive” in [6]. The result in assay [7], in assay [8], in assay [9], in [10], in [11] and in [12] was inactive. The outcome with CD38, CD38 (gene 952) is “inactive”; with CD40, CD40 (gene 958) [13] it was “inactive”; in assay [14], “inactive”; in assay [15], “inactive”; in [16] it was “inactive”; in [17] it was “inactive”. Further, the result in assay [18] and in [19] was inactive.

On to `O=C(c1ccc(O)cc1)c1ccc(O)cc1O`, for which the outcome in assay [1] was “inactive”; with CD40, CD40 (gene 958) [2], “inactive”; in assay [3], “inactive”; in assay [4], “inactive”; in assay [5], “inactive”; in assay [6], “inactive”. Moreover, the outcome in [7], in [8], in assay [9], in assay [10], in [11] and in assay [12] was inactive. Moreover, the outcome was “inactive” in the assay with CD38, CD38 (gene 952); “inactive” with CD40, CD40 (gene 958) [13]; “inactive” in assay [14]; “inactive” in [15]; “inactive” in assay [16]; “inactive” in assay [17]. The result in [18] and in assay [19] was inactive. For the same molecule, the concentration at half-maximal activity (AC50) is 20 µM (active) with CD38, CD38 (gene 952) and 14.2 µM (active) in [19].
